These results are taken from PubChem BioAssay (Tox21).

A short description of assay [1]: qHTS assay to identify small molecule agonists of the peroxisome proliferator-activated receptor delta (PPARd) signaling pathway - cell viability counter screen (AID 743211). Note: nearly all actives have a fitted effect of over 55% in size. The settings on record: PPARd-bla HEK293H viability, CellTiter-Glo luminescence, 17 h; series mostly up to 62.6 µM. The method in brief: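 Tox21 library compounds, delivered in DMSO, were incubated 17 h with PPARd-bla HEK293H cells; cytotoxicity was taken from CellTiter-Glo luminescence read 30 min after reagent addition.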

A short description of assay [2]: qHTS assay to identify small molecule antagonists of the peroxisome proliferator-activated receptor delta (PPARd) signaling pathway - cell viability counter screen (AID 743213). Note: nearly all actives have a fitted effect of over 50% in size. The settings on record: PPARd-bla HEK293H viability, CellTiter-Glo luminescence, 17 h; series mostly up to 62 µM. The method in brief:
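PPARd-bla HEK293H cells (3000/well) got compound plus 300 nM L165041 agonist for 17 h at 37 C. Viability in the same wells came from CellTiter-Glo luminescence after 30 min at room temperature.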

Assay [3] has as its target Bile acid receptor (Homo sapiens) (UniProt Q96RI1). As to the kind of experiment: qHTS assay to identify small molecule antagonists of the farnesoid-X-receptor (FXR) signaling pathway (AID 743217; active = well fitted inhibition curve with a large enough effect in the signal ratio in the repeat runs, not every such curve was filed as active; the % refers to the signal ratio). The settings on record: HEK293T FXR-UAS-bla, beta-lactamase ratio, CDCA-stimulated, 16 h; series mostly up to 62.6 µM. The method in brief: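 Cells carrying a UAS-driven beta-lactamase reporter (GeneBLAzer FXR-UAS-bla HEK 293T) were plated and rested 5 h at 37 °C. Compounds in DMSO were added alongside chenodeoxycholic acid agonist at 50 uM final and left 16 h at 37 °C before FRET substrate readout.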

Assay [4] in a line: qHTS assay to identify small molecule agonists of the farnesoid-X-receptor (FXR) signaling pathway - cell viability counter screen (AID 743218). Note: nearly all actives have a fitted effect of over 45% in size. As to conditions: FXR-bla HEK293T viability, CellTiter-Glo luminescence, 16 h; series mostly up to 62.6 µM. The method in brief:
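Cells were seeded, left 5 h at 37 C and 5% CO2, then dosed with compound in DMSO for 16 h. After the beta-lactamase FRET read, CellTiter-Glo was added and luminescence measured 30 min later.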

Assay [5] concerns the target Bile acid receptor (Homo sapiens) (UniProt Q96RI1). The experiment in a line: qHTS assay to identify small molecule agonists of the farnesoid-X-receptor (FXR) signaling pathway (AID 743220; active = well fitted activation curve with a large enough effect in the signal ratio in the repeat runs, not every such curve was filed as active; the % refers to the signal ratio; note: potency is the fitted concentration of half-maximal effect). The settings on record: HEK293T FXR-UAS-bla, beta-lactamase FRET ratio, 16 h; series mostly up to 62.6 µM. The method in brief:
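FXR-UAS-bla HEK 293T cells carrying a UAS-driven beta-lactamase reporter were plated for 5 h at 37C/5% CO2, then exposed to DMSO-dissolved Tox21 10K compounds for 16 h at 37C. A LiveBLAzer B/G FRET substrate was loaded for 2 h at room temperature before fluorescence reading.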

The nature of assay [6]: qHTS assay to identify small molecule antagonists of the farnesoid-X-receptor (FXR) signaling pathway - cell viability counter screen (AID 743221; active = well fitted cell-killing curve with a large enough effect in the repeat runs, not every such curve was filed as active; note: nearly all actives have a fitted effect of over 50% in size). As to conditions: FXR-bla HEK293T viability, CellTiter-Glo luminescence, 16 h; series mostly up to 62.6 µM. The method in brief:
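Cytotoxicity is taken from ATP luminescence (CellTiter-Glo, 30 min, room temperature) in FXR-bla HEK 293T cells previously incubated 16 h at 37 C with compound and chenodeoxycholic acid at 50 uM final.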

Assay [7] addresses Vitamin D3 receptor (Homo sapiens) (UniProt P11473). The experiment in a line: qHTS assay to identify small molecule agonists of the vitamin D receptor (VDR) signaling pathway (AID 743222; calls by dose curve). As to conditions: HEK293T VDR-UAS-bla, beta-lactamase FRET ratio, 16 h; series mostly up to 63.5 µM. The method in brief: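 Cells carrying a VDR-driven beta-lactamase reporter are seeded at 2,000 per well and rested 4 h. Compounds in DMSO are added for 16 h at 37C, and FRET substrate fluorescence is measured after 2 h at room temperature.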

Assay [8] shares this target. As to the kind of experiment: qHTS assay to identify small molecule antagonists of the vitamin D receptor (VDR) signaling pathway (AID 743223; active = well fitted inhibition curve with a large enough effect in the signal ratio in the repeat runs, not every such curve was filed as active; the % refers to the signal ratio). The settings on record: VDR-UAS-bla HEK293T, beta-lactamase FRET ratio, 16 h; series mostly up to 61 µM. The method in brief: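 Quantitative HTS in VDR-bla reporter cells stimulated with 1alpha,25-dihydroxyvitamin D3, 3 nM final. Compound exposure 16 h, 37C, 5% CO2. Read-out: beta-lactamase FRET substrate fluorescence, 2 h RT.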

Assay [9] in a line: qHTS assay to identify small molecule agonists of the vitamin D receptor (VDR) signaling pathway - cell viability counter screen (AID 743224). Note: nearly all actives have a fitted effect of over 50% in size. As to conditions: VDR-bla HEK293T viability, CellTiter-Glo luminescence, 16 h; series mostly up to 62.6 µM. The method in brief:
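Cells: VDR-bla, 2,000/well, settled 4 h. Treatment: compounds in DMSO, 16 h, 37C/5% CO2. Readout: CellTiter-Glo luminescence after 30 min RT.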

The nature of assay [10]: qHTS assay to identify small molecule antagonists of the vitamin D receptor (VDR) signaling pathway - cell viability counter screen (AID 743225). Note: nearly all actives have a fitted effect of over 50% in size. As to conditions: VDR-bla HEK293T viability, CellTiter-Glo luminescence, 16 h; series mostly up to 61 µM. The method in brief: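 Same-well multiplex: following 16 h treatment of HEK 293T cells carrying a UAS-driven beta-lactamase reporter with compound and agonist (3 nM final), and a 2 h FRET substrate step, CellTiter-Glo was added and luminescence read after 30 min.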

A short description of assay [11]: qHTS assay to identify small molecule agonists of the NFkB signaling pathway (AID 1159509; active = well fitted curve in the direction sought with a large enough effect in the signal ratio in the repeat runs, not every such curve was filed as active; the % refers to the signal ratio). As to conditions: NFkB-bla ME-180 cells, beta-lactamase FRET ratio, 5 h; series mostly up to 61 µM. The method in brief: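 Agonist activity was read as beta-lactamase-driven FRET change (460 and 530 nm emission, 405 nm excitation) following 1.5 hr substrate loading at room temperature. Beforehand, ME-180 NFkB-bla reporter cells were treated with compounds for 5 hr at 37 C.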

The nature of assay [12]: qHTS assay to identify small molecule agonists of the NFkB signaling pathway - cell viability counter screen (AID 1159515; calls by dose curve; note: nearly all actives have a fitted effect of over 55% in size). The settings on record: NFkB-bla ME-180 viability, CellTiter-Glo luminescence, 5 h; series mostly up to 61 µM. The method in brief: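 Cells are seeded (2,000 NFkB-bla ME-180 per well), rested overnight, and dosed with DMSO-dissolved compounds for 5 hr at 37 C. Viability is then read by CellTiter-Glo luminescence after 30 min at room temperature.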

Assay [13] in a line: qHTS assay to identify small molecule agonists of the endoplasmic reticulum stress response signaling pathway (AID 1159516; active = well fitted activation curve with a large enough effect in the signal ratio in the repeat runs, not every such curve was filed as active; the % refers to the signal ratio). As to conditions: ESRE-bla HeLa, ER stress beta-lactamase reporter, 5 h; series mostly up to 61 µM. The method in brief: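 Cells are seeded at 1,500 per well and incubated overnight. Compounds in DMSO are added for 5 hr at 37 C, then beta-lactamase FRET substrate for 2 hr at room temperature, and fluorescence at 460 and 530 nm is measured.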

Assay [14] is described as follows: qHTS assay to identify small molecule antagonists of the retinoid-related orphan receptor gamma (ROR-gamma) signaling pathway - cell viability counter screen (AID 1159520). Note: nearly all actives have a fitted effect of over 50% in size. Note: potency is the fitted concentration of half-maximal effect. The settings on record: Tet-on RORgamma CHO cells viability, ATP luminescence, 16 h; series mostly up to 92.4 µM. The method in brief: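 Tet-on ROR gamma CHO cells were given compounds for 2 hr, then doxycycline hyclate at 1 uM final, and incubated 16 hr at 37 C. Viability was measured as ATP content by CellTiter-Glo luminescence.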

Assay [15] can be described thus: qHTS assay to identify small molecule agonists of the AP-1 signaling pathway - cell viability counter screen (AID 1159525; calls by dose curve; note: nearly all actives have a fitted effect of over 55% in size). The settings on record: ME-180 AP-1-bla cells viability, ATP luminescence, 5 h; series mostly up to 76.8 µM. The method in brief: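 Same-well cytotoxicity counter screen of the Tox21 10K library in ME-180 cells. The readout is ATP-dependent luminescence after 5 h compound treatment. Data are normalised to DMSO and tetra n-octyl ammonium bromide controls.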

A short description of assay [16]: qHTS assay to identify small molecule agonists of the AP-1 signaling pathway (AID 1159526; calls by dose curve). As to conditions: ME-180 (cervical carcinoma) AP-1-bla reporter, beta-lactamase FRET ratio, 5 h; series mostly up to 76.8 µM.
Assay [17] has as its target Peroxisome proliferator-activated receptor delta (Homo sapiens) (UniProt Q03181). The experiment in a line: qHTS assay to identify small molecule antagonists of the peroxisome proliferator-activated receptor delta (PPARd) signaling pathway (AID 743215; active = well fitted inhibition curve with a large enough effect in the signal ratio in the repeat runs, not every such curve was filed as active; the % refers to the signal ratio;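 note: cells stimulated with agonist L165041 at 300 nM final during compound exposure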). As to conditions: HEK293H PPARd-UAS-bla, beta-lactamase FRET ratio, antagonist, 17 h; series mostly up to 62 µM. The method in brief: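 Cells: HEK293H with a UAS-driven beta-lactamase reporter responsive to PPARd. Compounds were co-added with L165041 (300 nM, final) and incubated 17 h at 37 C before a 2 h room-temperature FRET substrate step and fluorescence reading.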

Assay [18] shares this target. The experiment in a line: qHTS assay to identify small molecule agonists of the peroxisome proliferator-activated receptor delta (PPARd) signaling pathway (AID 743212; calls by dose curve). As to conditions: HEK293H PPARd-UAS-bla, beta-lactamase FRET ratio, 17 h; series mostly up to 62.6 µM. The method in brief: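 Tox21 library screened in GeneBLAzer PPARd UAS-bla HEK293H cells. After compound treatment at 37 C, a FRET-based beta-lactamase substrate was applied for 2 h and fluorescence recorded.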

Results filed as inconclusive are left out. Unmarked numbers belong to inactive results. Calls of active or inactive are those of the source. Unless noted, calls come from the whole dose curve; as a rule, active = well fitted curve in the direction sought with a large enough effect in the repeat runs; inconclusive = weak or mixed curves; inactive = no such curve, though single readings can be large; an effect the other way counts as inactive or inconclusive.

Chain of Bile acid receptor (Homo sapiens) (Q96RI1 whole entry, looked up): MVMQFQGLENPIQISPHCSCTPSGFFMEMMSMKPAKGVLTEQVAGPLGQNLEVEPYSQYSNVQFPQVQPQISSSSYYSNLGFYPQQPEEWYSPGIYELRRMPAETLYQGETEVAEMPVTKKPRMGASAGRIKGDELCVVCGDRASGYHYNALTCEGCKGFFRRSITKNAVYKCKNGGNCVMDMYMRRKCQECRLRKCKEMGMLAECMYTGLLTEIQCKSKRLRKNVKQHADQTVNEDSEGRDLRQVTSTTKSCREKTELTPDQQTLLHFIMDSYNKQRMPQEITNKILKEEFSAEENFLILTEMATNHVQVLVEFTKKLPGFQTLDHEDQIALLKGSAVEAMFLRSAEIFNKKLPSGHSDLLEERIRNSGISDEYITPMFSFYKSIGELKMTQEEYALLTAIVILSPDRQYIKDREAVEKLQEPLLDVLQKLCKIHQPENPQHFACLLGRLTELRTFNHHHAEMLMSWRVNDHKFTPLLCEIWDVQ
Chain of Peroxisome proliferator-activated receptor delta (Homo sapiens) (Q03181 whole entry, looked up): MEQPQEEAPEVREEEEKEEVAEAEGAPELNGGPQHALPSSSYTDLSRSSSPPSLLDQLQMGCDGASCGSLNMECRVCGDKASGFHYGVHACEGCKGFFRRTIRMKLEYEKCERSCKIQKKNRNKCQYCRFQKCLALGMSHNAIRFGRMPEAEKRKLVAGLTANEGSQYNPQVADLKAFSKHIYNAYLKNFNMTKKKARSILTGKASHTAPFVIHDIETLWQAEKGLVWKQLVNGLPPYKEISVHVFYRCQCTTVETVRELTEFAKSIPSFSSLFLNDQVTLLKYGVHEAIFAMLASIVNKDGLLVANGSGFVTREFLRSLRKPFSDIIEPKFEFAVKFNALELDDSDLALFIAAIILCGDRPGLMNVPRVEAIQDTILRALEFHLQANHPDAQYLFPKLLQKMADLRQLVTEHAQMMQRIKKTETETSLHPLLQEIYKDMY
Chain of Vitamin D3 receptor (Homo sapiens) (P11473 whole entry, looked up): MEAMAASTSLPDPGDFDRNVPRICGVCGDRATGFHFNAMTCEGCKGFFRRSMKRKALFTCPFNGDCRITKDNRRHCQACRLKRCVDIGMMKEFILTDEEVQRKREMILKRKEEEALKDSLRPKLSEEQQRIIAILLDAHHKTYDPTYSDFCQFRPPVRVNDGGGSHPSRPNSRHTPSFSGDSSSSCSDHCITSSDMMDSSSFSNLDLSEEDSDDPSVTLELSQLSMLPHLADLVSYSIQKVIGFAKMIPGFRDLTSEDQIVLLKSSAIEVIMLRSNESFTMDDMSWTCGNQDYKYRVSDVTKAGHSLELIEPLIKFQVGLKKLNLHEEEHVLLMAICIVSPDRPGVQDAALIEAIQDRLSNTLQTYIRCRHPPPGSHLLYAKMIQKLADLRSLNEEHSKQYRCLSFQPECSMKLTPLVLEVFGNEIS

In the case of `Cc1cc(S(=O)(=O)O)ccc1N=Nc1c(O)ccc2ccccc12`, the Potency entry in [1], in assay [2], in assay [3], in assay [4], in [5] and in [6] was “inactive” each time. The Potency entry in [9], in [10] and in [14] was “inactive” in each case. The result in assay [7], in assay [8], in [11], in assay [12], in assay [13] and in assay [15] was inactive. Besides, the outcome in assay [16] was inactive.

Regarding `COCCOC(=O)C1=C(C)NC(C)=C(C(=O)OC/C=C/c2ccccc2)C1c1cccc([N+](=O)[O-])c1` (stereo unspecified), the Potency result in [2], in assay [17], in assay [4], in assay [6], in [9] and in assay [10] was “inactive” each time. The Potency in assay [5] is 9.44 µM (active). Besides, the outcome in assay [8], in assay [11], in assay [12], in assay [13] and in [15] was inactive.

On to `CCc1c2c(nc3ccc(OC(=O)N4CCC(N5CCCCC5)CC4)cc13)-c1cc3c(c(=O)n1C2)COC(=O)[C@]3(O)CC`, for which the Potency result in [1], in assay [18], in [4], in [5], in assay [6] and in [14] was “inactive” throughout. Besides, the result in assay [11], in assay [12], in assay [13] and in assay [15] was inactive.

As to `CCCCC(CC)COC(=O)COc1ccc(Cl)cc1C` (stereo unspecified), the Potency result in assay [1], in [18], in assay [2], in assay [4], in assay [5] and in assay [6] was “inactive” throughout. The Potency entry in [9], in assay [10] and in assay [14] was “inactive” throughout. The outcome in assay [7], in [8], in assay [11], in [12], in assay [13] and in assay [15] was inactive. Besides, the outcome in assay [16] was inactive.

`Cc1ccc(S(=O)(=O)NC2CCCCC2)cc1`: the Potency result in [1], in assay [18], in assay [2], in assay [17], in [3] and in [4] was “inactive” in each case. Moreover, the Potency result in [5], in [6], in assay [9], in assay [10] and in assay [14] was “inactive” throughout. Besides, the result in assay [11], in [12], in assay [13], in [15] and in assay [16] was inactive.

As to `CC#N`, the Potency entry in assay [1], in assay [18], in assay [2], in [17], in assay [4] and in assay [5] was “inactive” each time. Moreover, the Potency result in assay [6], in assay [9], in [10] and in [14] was “inactive” each time. Also, the result in [11], in assay [12], in assay [13], in [15] and in assay [16] was inactive.

`O=C(CCCCCCC(=O)Nc1ccccc1)NO`: the Potency entry in [18], in assay [2], in assay [17], in assay [6], in assay [9] and in assay [10] was “inactive” in each case. The outcome in [8], in assay [11], in assay [12], in assay [13], in assay [15] and in assay [16] was inactive. In addition, the Potency in [14] was 7.5 µM (active).

Regarding `Fc1c(F)c(F)c(Br)c(F)c1F`, the Potency entry in assay [18], in assay [2], in assay [4], in assay [6], in assay [9] and in assay [10] was “inactive” throughout. Besides, the Potency entry in [14] was “inactive”. Also, the result in assay [7], in [11], in assay [12], in [13], in [15] and in [16] was inactive.
